Results reported in PubChem BioAssay (NCATS).
Inconclusive results are not listed. Activity calls are given as the source filed them. Unless noted, calls follow the shape of the dose curve; as a rule, active = well fitted curve in the direction sought with a large enough effect; inconclusive = small, poorly fitted or top-dose-only effect, or another doubt; inactive = no such curve, though single readings can be large; an effect the other way counts as inactive or inconclusive.

How the values were obtained:
[1] = qHTS for differential inhibitors of proliferation of Plasmodium falciparum line GB4 (AID 1816); conditions: Potency: Plasmodium falciparum GB4 proliferation inhibition;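 also: potency is read from the fitted curve at half-maximal effect; parasite growth measured after 72 h incubation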
[2] = qHTS for differential inhibitors of proliferation of Plasmodium falciparum line W2 (AID 1883); conditions: Potency: Plasmodium falciparum W2 proliferation inhibition;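 also: potency is read from the fitted curve at half-maximal effect; parasites grown with compound for 72 h before lysis and staining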
[3] = Validation screen for small molecules that induce genotoxicity in human embryonic kidney (HEK293T) cells expressing luciferase-tagged ELG1 (AID 493106)
Outline: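 ELG1-luciferase reporter readout (ONE-Glo, 30 min, room temperature) after 16 hr compound treatment at 37 °C of HEK293T cells at 2,000 per well. Rising luminescence flags genotoxic stress.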

[4] = qHTS assay for small molecule agonists of the antioxidant response element (ARE) signaling pathway (AID 651741; active = well fitted activation curve with a large enough effect in the signal ratio; the % refers to the signal ratio; also: potency is read from the fitted curve at half-maximal effect)
Outline: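 Beta-lactamase reporter under ARE control in HepG2 cells, 2,000 per well, was induced by 16 h compound treatment at 37 C. Read-out was fluorescence from LiveBLAzer B/G FRET substrate after 2 h at room temperature.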

[5] = qHTS assay to identify small molecules that stimulate interleukin-8 (IL-8) secretion (AID 651758; active = well fitted activation curve with a large enough effect in the signal ratio; the % refers to the signal ratio)
Outline: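 Secreted IL-8 measured homogeneously by TR-FRET (two labelled anti-IL-8 antibodies, 1-3 h at room temperature) after a 16 h, 37 C compound treatment of THP-1 cells at 2000 cells/well.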

In the case of `CC(=O)[C@H]1CC[C@H]2[C@@H]3CCC4=CC(=O)CC[C@]4(C)[C@H]3CC[C@]12C`, the Potency [1] is reported as 12.6 µM (active), the Potency [2] is reported as 7.94 µM (active) and the outcome [3] is reported as “inactive”. For the same compound, the Potency [4] was 37.6 µM (active) and the Potency [5] was “inactive”.
